Measured values reported in article PMC4081100, “A DNA-binding-site landscape and regulatory network analysis for NAC transcription factors in Arabidopsis thaliana”.

Experiments:
Test in all cases: universal protein binding microarray (PBM); transcription factors of Arabidopsis thaliana; high values mean tight binding
Conditions in all cases: protein: recombinant; tags: GST; chain copies: 2; dsDNA, one strand shown
[1] = target: T1, GST-ANAC092(1-176) (Arabidopsis thaliana, UniProt Q9FKA0 1-176)
T1 sequence: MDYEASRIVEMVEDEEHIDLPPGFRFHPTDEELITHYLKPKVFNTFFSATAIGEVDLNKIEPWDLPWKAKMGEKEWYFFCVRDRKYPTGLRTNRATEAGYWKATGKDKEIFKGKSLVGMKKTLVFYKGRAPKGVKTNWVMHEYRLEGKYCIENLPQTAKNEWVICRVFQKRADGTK
Outline: (§1)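 Binding is expressed as the normalised enrichment score (E-score). Proteins carrying a GST tag, whether NAC-domain, full-length or DNA-binding-domain forms, were induced in cells, and zinc acetate was added for zinc-finger proteins. After purification on glutathione–Sepharose 4B and quantification by A280 or anti-GST western blot, each was applied in duplicate at 200 to 500 nM final to custom all-10-mer Agilent 4 × 180K arrays made double-stranded by primer extension. Gapped and ungapped 8-mers were scored.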

[2] = target: GST-NTL6(1-168) (Arabidopsis thaliana, UniProt Q9SCK6 1-168)
Chain of GST-NTL6(1-168) (Q9SCK6 1-168): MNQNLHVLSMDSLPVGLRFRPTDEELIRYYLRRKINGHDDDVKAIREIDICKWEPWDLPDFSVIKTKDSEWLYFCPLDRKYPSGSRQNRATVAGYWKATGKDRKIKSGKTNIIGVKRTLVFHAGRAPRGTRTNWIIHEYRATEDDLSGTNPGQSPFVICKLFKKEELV
Outline: as §1

[3] = target: T2, GST-ANAC019 NAC domain (Arabidopsis thaliana, UniProt Q9C932 14-162)
T2 sequence: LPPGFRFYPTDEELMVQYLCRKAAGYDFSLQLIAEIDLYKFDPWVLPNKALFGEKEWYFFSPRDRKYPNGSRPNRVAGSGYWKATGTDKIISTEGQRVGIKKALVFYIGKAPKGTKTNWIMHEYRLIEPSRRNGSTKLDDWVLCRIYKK
Outline: as §1

[4] = target: T3, GST-ANAC055(1-171) (Arabidopsis thaliana, UniProt Q9LDY8 1-171)
T3 sequence: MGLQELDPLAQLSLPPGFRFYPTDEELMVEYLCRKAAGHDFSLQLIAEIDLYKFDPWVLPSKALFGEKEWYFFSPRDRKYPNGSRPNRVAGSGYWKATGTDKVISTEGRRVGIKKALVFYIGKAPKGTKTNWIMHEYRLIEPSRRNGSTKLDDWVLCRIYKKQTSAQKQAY
Outline: as §1

[5] = target: T4, GST-ATAF1 NAC domain (Arabidopsis thaliana, UniProt Q39013 7-158)
T4 sequence: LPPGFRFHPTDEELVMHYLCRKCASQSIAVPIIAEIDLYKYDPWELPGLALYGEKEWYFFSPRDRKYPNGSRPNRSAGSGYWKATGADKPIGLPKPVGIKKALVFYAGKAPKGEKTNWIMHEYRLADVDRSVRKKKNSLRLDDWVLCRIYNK
Outline: as §1

[6] = target: T5, GST-ANAC092(1-285) full length (Arabidopsis thaliana, UniProt Q9FKA0 1-285)
T5 sequence: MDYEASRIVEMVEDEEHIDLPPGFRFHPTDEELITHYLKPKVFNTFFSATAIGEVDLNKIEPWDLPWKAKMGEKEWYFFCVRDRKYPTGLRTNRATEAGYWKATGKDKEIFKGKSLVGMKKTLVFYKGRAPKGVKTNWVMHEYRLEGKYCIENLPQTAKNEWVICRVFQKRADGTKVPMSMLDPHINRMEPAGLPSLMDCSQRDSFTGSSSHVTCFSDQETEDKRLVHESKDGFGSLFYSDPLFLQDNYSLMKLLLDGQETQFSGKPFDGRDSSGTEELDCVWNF
Outline: as §1

[7] = target: T6, GST-NAP(1-166) (Arabidopsis thaliana, UniProt O49255 1-166)
T6 sequence: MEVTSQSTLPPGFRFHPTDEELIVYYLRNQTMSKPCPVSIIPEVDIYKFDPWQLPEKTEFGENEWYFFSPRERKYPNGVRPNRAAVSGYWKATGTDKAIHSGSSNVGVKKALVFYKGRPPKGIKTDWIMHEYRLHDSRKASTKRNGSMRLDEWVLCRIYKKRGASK
Outline: as §1

[8] = target: T7, GST-NST2(1-184) (Arabidopsis thaliana, UniProt Q9M274 1-184)
T7 sequence: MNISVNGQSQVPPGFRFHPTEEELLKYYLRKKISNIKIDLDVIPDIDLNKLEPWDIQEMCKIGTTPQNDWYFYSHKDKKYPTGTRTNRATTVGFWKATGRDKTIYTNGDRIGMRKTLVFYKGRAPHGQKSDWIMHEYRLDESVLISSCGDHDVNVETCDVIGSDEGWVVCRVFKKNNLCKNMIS
Outline: as §1

[9] = target: T8, GST-NTL8 NAC domain (Arabidopsis thaliana, UniProt Q9XIN7 14-156)
T8 sequence: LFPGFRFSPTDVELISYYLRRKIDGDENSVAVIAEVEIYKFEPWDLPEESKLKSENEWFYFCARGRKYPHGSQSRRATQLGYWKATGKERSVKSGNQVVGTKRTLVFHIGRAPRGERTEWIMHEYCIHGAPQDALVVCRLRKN
Outline: as §1

[10] = target: T9, GST-SND1(1-203) (Arabidopsis thaliana, UniProt Q9LPI7 1-203)
T9 sequence: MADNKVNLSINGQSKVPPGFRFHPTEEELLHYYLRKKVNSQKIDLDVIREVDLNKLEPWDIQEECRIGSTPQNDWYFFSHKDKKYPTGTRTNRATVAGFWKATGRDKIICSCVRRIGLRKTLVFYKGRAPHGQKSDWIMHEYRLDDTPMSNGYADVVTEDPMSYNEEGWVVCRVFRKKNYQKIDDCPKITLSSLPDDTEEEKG
Outline: as §1

[11] = target: T10, GST-VND3 NAC domain (Arabidopsis thaliana, UniProt Q9FH59 12-162)
T10 sequence: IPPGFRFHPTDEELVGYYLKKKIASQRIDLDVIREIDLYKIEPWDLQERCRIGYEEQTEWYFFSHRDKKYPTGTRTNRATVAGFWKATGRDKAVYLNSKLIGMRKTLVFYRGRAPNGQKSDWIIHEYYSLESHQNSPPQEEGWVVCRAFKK
Outline: as §1

[12] = target: T11, GST-VND7 NAC domain (Arabidopsis thaliana, UniProt Q9C8W9 9-158)
T11 sequence: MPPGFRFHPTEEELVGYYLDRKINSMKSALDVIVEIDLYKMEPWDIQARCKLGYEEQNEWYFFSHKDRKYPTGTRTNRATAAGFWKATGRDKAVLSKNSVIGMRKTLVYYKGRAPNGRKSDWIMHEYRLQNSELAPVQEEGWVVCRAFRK
Outline: as §1

Sequence | binding signal [1] [E-score] | binding signal [2] [E-score] | binding signal [3] [E-score] | binding signal [4] [E-score] | binding signal [5] [E-score] | binding signal [6] [E-score] | binding signal [7] [E-score] | binding signal [8] [E-score] | binding signal [9] [E-score] | binding signal [10] [E-score] | binding signal [11] [E-score] | binding signal [12] [E-score]
TTACGCAA | 0.484 | 0.18 | 0.447 | 0.335 | 0.375 | 0.484 | 0.442 | 0.437 | 0.18 | 0.495 | 0.457 | 0.468
ACGAGAAA | 0.249 | 0.265 | 0.324 | 0.419 | 0.184 | 0.141 | 0.206 | 0.188 | 0.124 | 0.151 | 0.276 | 0.302
CAAGTAAC | 0.352 | 0.316 | 0.134 | 0.203 | 0.0948 | 0.408 | 0.0502 | 0.298 | 0.185 | 0.301 | 0.209 | 0.0947
GTTAAGCA | 0.131 | 0.408 | 0.0907 | 0.0654 | 0.119 | 0.153 | – | 0.209 | – | 0.223 | 0.143 | 0.0676
ACAAGTAA | 0.41 | 0.25 | 0.125 | 0.236 | 0.238 | 0.439 | – | 0.288 | – | 0.257 | 0.249 | 0.0784
AAACGTAA | 0.261 | 0.216 | 0.268 | 0.325 | 0.296 | 0.378 | 0.294 | 0.302 | 0.154 | 0.435 | 0.344 | 0.294
GGAAGTAA | 0.249 | 0.404 | 0.151 | 0.104 | 0.123 | 0.307 | – | 0.248 | 0.203 | 0.259 | 0.133 | 0.0641
AGAAGCAA | 0.381 | 0.361 | 0.0522 | 0.119 | 0.0783 | 0.42 | – | 0.284 | 0.218 | 0.382 | 0.109 | 0.234
GTTAAGTA | 0.119 | 0.45 | 0.171 | 0.0947 | 0.218 | 0.123 | – | 0.148 | 0.228 | 0.202 | 0.245 | 0.0716
AAAGGAAA | 0.196 | 0.284 | 0.105 | 0.11 | 0.153 | 0.0862 | – | 0.179 | 0.457 | 0.225 | 0.166 | 0.134
CGTTTCCC | 0.244 | 0.14 | 0.176 | 0.176 | 0.108 | 0.274 | 0.28 | 0.0635 | 0.422 | 0.265 | 0.179 | 0.186
GCAAGGAA | 0.345 | 0.418 | 0.185 | 0.211 | 0.18 | 0.371 | 0.133 | 0.175 | 0.431 | 0.276 | 0.187 | 0.229
CGAGGAAA | 0.0746 | 0.138 | 0.0533 | 0.139 | 0.152 | 0.131 | 0.0581 | 0.0987 | 0.442 | 0.17 | 0.155 | 0.173
AATTGCGT | 0.451 | 0.0568 | 0.394 | 0.395 | 0.319 | 0.46 | 0.432 | 0.294 | 0.0923 | 0.412 | 0.415 | 0.418
